ClpP mod = qHTS Assay for Activators of ClpP; ATP-dependent Clp protease proteolytic subunit (Bacillus subtilis (strain 168)), P80244; purified B. subtilis ClpP, FRET peptide cleavage, 20 min; Potency, µM (titrated, usually from 57.5 µM), for the others: top-dose activity change, negative = active; hit rate 1.9% among 340,000; active = well fitted falling curve with a large enough effect; inconclusive = small, poorly fitted or top-dose-only effect; inactive = no such curve, though single readings can be large or run the other way; also: potency is read from the fitted curve at half-maximal effect; the source files actives as falling curves though it sought activators and does not explain the sign; nearly all actives have a fitted effect of over 65% in size
Target sequence (P80244 whole entry, looked up): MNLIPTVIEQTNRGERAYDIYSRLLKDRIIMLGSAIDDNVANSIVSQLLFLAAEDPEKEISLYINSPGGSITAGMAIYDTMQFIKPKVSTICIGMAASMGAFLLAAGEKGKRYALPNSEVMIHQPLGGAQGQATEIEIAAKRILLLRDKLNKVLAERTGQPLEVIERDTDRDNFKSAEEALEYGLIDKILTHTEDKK
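ClpP 10 microg/mL final, pH 8 Tris/KCl buffer with BSA, glycerol, Tween-20; compound pinned in; FRET-FV substrate; RT 20 min; Ex320/Em430; ΔFRET vs ADEP 5.8 microM, DMSO, no enzyme.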
uPA generation = inhibitors of cell surface uPA generation; cell surface uPA generation assay, qHTS; Potency, µM (doses to about 38.3 µM), inactives show top-dose activity change, negative = inhibition, usual class: inhibitors; hit rate 0.31% among 330,000; AID 540303; active = well fitted inhibition curve with a large enough effect; inconclusive = small, poorly fitted or top-dose-only effect; inactive = no such curve, though single readings can be large or run the other way; tested in mouse RAW 264.7 cells; also: potency is read from the fitted curve at half-maximal effect; % is scaled to controls: 0 for no effect and ±100 for the full control effect; nearly all actives have a fitted effect of over 55% in size
Sfp inh = Sfp phosphopantetheinyl transferase inhibition; Potency, µM, for the others: largest response in the series, negative = inhibition, hits mostly inhibitors; hit rate 3.5% among 310,000; Biochemical Sfp PPTase activity, qHTS;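 also: the enzyme is Sfp with the accession as filed and its product quenches rhodamine fluorescence; potency is read from the fitted curve at half-maximal effect; 0% = enzyme reaction without inhibitor and -100% = no enzyme wells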
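With Hepes-Na pH 7.6 buffer containing 10 mM MgCl2, Sfp (15 nM) modified BHQ-2-YbbR (12.5 uM) using rhodamine-CoA (5 uM). Two reads 30 minutes apart at 525/598 nm yielded each well's rate.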
TCR act = activators of T cell receptors | primary human leukocytes, anti-CD3, IL-2 HTRF, 48 h | Potency, µM (series often up to 9.22 µM), for inactives: at the highest dose activation of IL-2 secretion, usual class: activators | 330,000 tested, under 10 active; also: % of control where 0% means no effect
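1) Mix primary human leukocytes, a-CD3 beads and compound. 2) Incubate 48 hr. 3) Add HTRF IL-2 reagents (a-IL-2-K, a-IL-2-d2).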
Active calls of the source: *; ? = inconclusive; · = not tested or not shown; [ ] = another dose, or the depositor's remark. Sampled rows, rich in hits. Any-hit rate of the full collection: about 4.2%. Unless noted, calls follow the shape of the dose curve; as a rule, active = well fitted curve in the direction sought with a large enough effect; inconclusive = small, poorly fitted or top-dose-only effect, or another doubt; inactive = no such curve, though single readings can be large; an effect the other way counts as inactive or inconclusive.

SMILES	ClpP mod	uPA generation	Sfp inh	TCR act
CCCNC(=O)CCc1c(C)nc2nc(C)nn2c1C	·	4.6%	11.2%	3.2%
CCOC(=O)CSc1nc2sc3c(c2c(=O)n1C1CCCCC1)CCN(C)C3	28.2µM*	-10.7%	-20.3%	6.9%[46.1 µM]
Cc1ccc(CNC(=O)C2CCN(S(=O)(=O)c3c(C)noc3/C=C/c3ccco3)CC2)cc1	5.8%	?	39.8µM*	0.1%
CSc1ccccc1-c1nnc(-c2ccc(C)cc2)o1	-26.8%	-8.4%	?	-4.5%
NS(=O)(=O)c1ccc(N/N=C/c2cn(-c3ccccc3)nc2-c2cccs2)cc1	15.8µM*	-9.6%	10.3%	-9.1%[46.1 µM]
Cc1nn(Cc2ccc(Cl)c(Cl)c2)c(C)c1NC(=O)c1cc(-c2ccco2)on1	-12.8%	·	44.7µM*	-3.9%[46.1 µM]
COc1ccc(CSCC(=O)Nc2ccccc2)cc1[N+](=O)[O-]	·	-1.1%	-2.2%	-5.3%
COc1ccc(CN2CCN(C(=O)CC(C)C)CC2)c2ccccc12	2.1%	-2.1%	?	3.6%
C=CCn1c(SCc2nc3ccccc3c(=O)[nH]2)nc2ccccc2c1=O	16.6%	9.3%	50.1µM*	3.4%
O=c1oc2ccc3ccccc3c2cc1-c1nnc(-c2ccccc2)o1	14.1µM*	-13.5%	7.9%	-6.3%
CC(C)(C)C(=O)N1CCC2CC1c1cc(Cl)ccc12 (centres undefined)	2.1%	-4.8%	·	-2.2%
Cc1ccc(NC(=O)CN(c2ccc(Cl)cc2)S(=O)(=O)c2cc([N+](=O)[O-])ccc2Cl)c(C)c1	·	-3.8%	14.2%	-2.5%
C[C@H]1C[C@@H]2[C@H]3CCC4=CC(=O)C=C[C@@]4(C)[C@@]3(Cl)[C@@H](O)C[C@]2(C)[C@]1(OC(=O)c1ccco1)C(=O)CCl	·	·	35.5µM*	·
COc1ccc(CCNC(=O)/C=C/c2ccco2)cc1OC	-1.1%	-6.2%	44.7µM*	-1.4%
COc1ccc(-n2c(=O)c(-c3cccs3)nc3cnc(Nc4cccc(OC)c4)nc32)cc1	·	·	-4.3%	·
CCOC(=O)N1CCN(Cc2ccccn2)CC1	2.0%	3.2%	79.4µM*	-18.9%
COc1cc(OC)c(NC(=O)CC(C)S(=O)(=O)c2ccc3c(c2)NC(=O)CO3)cc1Cl (centres undefined)	-1.7%	·	·	·
COc1cc(C(=O)N(Cc2cccnc2)Cc2cc3cc4c(cc3[nH]c2=O)OCCO4)cc(OC)c1OC	28.2µM*	·	-14.5%	0.0%
O=C(CCn1nnc2ccccc21)Nc1nnc(Cc2ccccc2)s1	-25.4%	3.2%	50.1µM*	0.9%
CCCCn1c(N)c(C(=S)NC(=O)CC(C)C)c(=O)n(C)c1=O	-1.3%	-2.6%	9.3%	1.3%[46.1 µM]
O=C(Nc1ccc(-c2nc3cc(Cl)ccc3o2)cc1)c1cc(Br)ccc1Cl	28.2µM*	·	·	·
CC[C@H](C)/C=C(C)/C=C/C(=O)Cc1cc(O)c(C)c(O)c1C=O	-2.7%	3.8%	89.1µM*	-3.3%
CC1(C)CC(=O)C2=C(C1)Nc1[nH]c(=S)[nH]c(=O)c1C2c1ccccc1 (centres undefined)	5.9%	-3.5%	28.2µM*	-4.3%
COc1ccc(-c2cc(C(F)(F)F)n3nc(-c4ccc(Cl)cc4)cc3n2)cc1OC	-23.9%	·	·	·
CCOc1cc(CNC2CCCC2)ccc1OCc1ccccc1Cl	1.8%	-5.7%	-3.3%	-1.0%
SMILES	ClpP mod	uPA generation	Sfp inh	TCR act
CCc1ccc(N2C(=O)c3ccc4c5c(ccc(c35)C2=O)CC4)cc1	25.1µM*	1.3%	5.4%	-3.4%
CN(C)CCCCOc1cccc(Br)c1	1.2%	0.2%	56.2µM*	4.6%[46.1 µM]
O=C(c1ccc2c(=O)n3c(nc2c1)CCC3)N1CCN(S(=O)(=O)c2ccccc2Br)CC1	-3.1%	-1.0%	·	1.2%
COc1cc2c3cc1OCc1c(O)c(OC)cc4c1C(Cc1ccc(cc1)Oc1cc(ccc1O)CC3N(C)CC2)N(C)CC4 (centres undefined)	·	·	8.7%	·
CCOc1ccccc1N1CC(c2nc3ccccc3n2CCOc2ccccc2OC)CC1=O (centres undefined)	-7.7%	·	·	·
Cc1cc2c(cc1S(=O)(=O)N(C)CC(=O)Nc1cccc(C#N)c1)OCC(=O)N2	1.1%	·	·	·
O=C(NCCCN=C1NS(=O)(=O)c2ccccc21)c1ccc(Cl)cc1	·	2.6%	14.9%	4.6%
O=C(Nc1cccc(F)c1)C1CCN(c2nc3ccccc3[nH]2)CC1	2.0%	·	·	·
O=C(Nc1ccc2oc(-c3ccccc3F)nc2c1)c1ccccc1Cl	4.4%	·	·	·
CCOC(=O)c1c(CN2CCCCC2)oc2ccc(O)cc12	28.2µM*	9.8%	-0.6%	-4.1%
O=C1N/C(=C/c2cccs2)C(=O)N1Cc1ccccc1F	·	0.1%	17.3%	-3.7%
CCc1ccc(NS(=O)(=O)c2ccc(-c3cc(C)no3)cc2)cc1	-2.1%	·	·	·
Cc1ccc(-c2cc(C(=O)Nc3cccnc3)c3ccccc3n2)s1	15.8µM*	0.6%	-2.6%	-11.9%
O=C(c1cc2c(s1)-c1ccccc1OC2)N1CCN(c2ccc(F)cc2)CC1	-15.5%	·	·	·
CC(C(=O)O)N1C(=O)/C(=C/c2cccn2C)SC1=S (centres undefined)	-0.2%	-2.7%	56.2µM*	2.2%[46.1 µM]
CCN(CC)c1ccc2c(C)c(CN3CCOCC3)c(=O)oc2c1	28.2µM*	-0.1%	8.1%	5.1%
Cc1c(C#N)c2ncn(Cc3ccccc3)c(=O)c2n1-c1ccccc1	-2.1%	-1.7%	7.8%	4.9%
Cc1ccc(C(=O)/C=C/c2ccc(-c3ccccc3[N+](=O)[O-])o2)cc1	-0.1%	-19.5%	-13.7%	4.3%
COc1cc(C(=O)OCCCc2cc3ccccc3c(=O)o2)cc(OC)c1OC	-4.4%	3.3%	·	4.1%
CCOCCCN1C(=O)CN(C2CCCCCC2)C(=O)C1c1ccc(OCC)c(OC)c1 (centres undefined)	-2.5%	·	·	·
CCCn1nc(C(=O)N(C)CC(=O)Nc2ccc(OCC)c(OCC)c2)c2ccccc2c1=O	25.1µM*	1.9%	·	-3.1%
CCCCN1C(=O)/C(=C2\SC(N3CCCCC3)=NC2=O)c2ccccc21	2.4%	-10.9%	44.7µM*	2.7%
O=C1NC(=O)c2cc(NC(=O)C3CCCCC3)ccc21	25.1µM*	-6.1%	14.3%	-4.7%
Oc1cccc2c(NC(=S)Nc3ccc(OC(F)F)cc3)cccc12	·	-0.2%	56.2µM*	-2.6%[46.1 µM]
CC(C)c1nc2sc3c(SCC(=O)NCc4ccco4)ncnc3c2c2c1CCC2	25.1µM*	-3.6%	25.1µM*	5.6%
SMILES	ClpP mod	uPA generation	Sfp inh	TCR act
O=C(NCc1ccco1)c1cccs1	0.6%	-5.4%	0.2%	6.5%
COc1ccccc1NS(=O)(=O)c1cc(NC(=O)CNC(=O)c2ccc(C)s2)ccc1Cl	1.3%	-5.5%	-0.7%	-3.8%[46.1 µM]
O=C1c2cccc(OCC(=O)N3N=C(c4cccs4)CC3c3ccc(F)cc3)c2CCN1Cc1cccnc1 (centres undefined)	28.2µM*	-11.7%	-19.8%	-1.8%[46.1 µM]
Cc1cccc(CNc2ccnc(-c3ccoc3)n2)c1	·	·	50.1µM*	·
CCc1cccc(NC(=O)CNS(=O)(=O)c2ccc3nc(C)sc3c2)c1	-0.5%	·	·	·
Cc1cccc(CNc2ccnc(-c3ccc(N(C)C)cc3)n2)c1	·	·	39.8µM*	·
Cc1ccc(S(=O)(=O)N2CCC(C(=O)NCCCn3ccnc3)CC2)cc1	15.8µM*	2.5%	26.5%	-6.8%

Bioassay records deposited in PubChem BioAssay by National Center for Advancing Translational Sciences (NCATS).
